Measurements published in PubChem BioAssay AID463095 (Sanford-Burnham Center for Chemical Genomics, 2010).
The other results are listed elsewhere or left out. Active and inactive are the calls of the source.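 How the source made its calls: active means proliferation increase above 40% at any of the four tested concentrations; inactive means the rest.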

assay: inducers of beta-cell proliferation in MIN6, confirmation, MIN6 cells, mouse (AID 463095); settings: ATPlite luminescence, 48 h, cells kept in 0.2% serum, scaled between 0.2% and 10% serum; series mostly up to 50 µM

outcome, inactive:
Cc1ccc(S(=O)(=O)N2CCCCC2)cc1C(=O)N1CCN(CCO)CC1, COc1cc2c(cc1OC)C(C(=O)NCc1ccco1)C1c3ccccc3CCN1C2=O (stereo unspecified), Cc1ccccc1CNC(=O)CCC(=O)N1Cc2ccccc2Oc2ncccc21, CC(=O)c1cnc(-c2ccccc2)s1, COc1ccccc1OCc1ccc(C(=O)N2CCN(C)CC2)o1, COCCNc1nc(-c2ccccc2)nc2c1oc1ccccc12, OC1CN=C2Sc3ccccc3N2C1 (stereo unspecified), CC1(C)C2CC=C(/C=N/NC(=O)C3CC3)C1C2 (stereo unspecified), CC/C(=N/Nc1ccccc1)c1cnnc(SC)n1, COc1ccc(-c2nnn(Cc3nc(N)nc(N4CCCCC4)n3)n2)cc1, Cc1cc(NC(=O)CSc2nc3ccccc3n2CC(C)C)no1, Cc1cc(NC(=O)c2ccco2)c(=O)n(Cc2c(F)cccc2Cl)c1, Cc1ccccc1NC(=S)NNC(=O)c1cccc(Br)c1, COC(=O)Nc1sc2nc(C)cc(C)c2c1-n1cccc1, Fc1ccc(CNCc2ccc(Br)cc2)cc1, CCOC(=O)C1=C(CC)OC(N)=C(C#N)C1c1ccc(F)cc1F (stereo unspecified), CN(Cc1ccc(F)cc1Cl)S(=O)(=O)c1cccs1, O=C(Nc1ccc(F)cc1)C1CCCN(S(=O)(=O)c2ccc(-n3cnnn3)cc2)C1 (stereo unspecified), CCn1c(=O)c([N+](=O)[O-])c(NCc2ccc3c(c2)OCO3)c2ccccc21, CC(=O)c1ccc(S(=O)(=O)NCc2nnnn2-c2ccccc2)cc1, C/C(=N\NC(=O)c1ccccc1C)c1ccc(N2CCOCC2)cc1
